# In PubChem BioAssay (NCI):
# This is part of a sample that, as a whole, favours compounds with a hit. Of some 83,000 tested, about 20% had one in any assay.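 Values shown are percent growth following 48 h exposure of cells in 96-well plates to a single concentration of compound; below 10 was considered active.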 Values without a mark were called inactive. Activity calls are given as the source filed them.
# Legend:
# Test in all cases: NCI-60 one-dose screen, 48 h (100 = growth as untreated, 0 = no growth, -100 = all killed)
# Details in all cases: 10 µM unless noted
# SK-MEL-2 melanoma = test system: SK-MEL-2 melanoma
# EKVX NSCLC = test system: EKVX NSCLC
# SN12C renal = test system: SN12C renal
# UO-31 renal = test system: UO-31 renal
# TK-10 renal = test system: TK-10 renal
# ACHN renal = test system: ACHN renal
# CAKI-1 renal = test system: CAKI-1 renal
# A498 renal = test system: A498 renal
# CCRF-CEM leukemia = test system: CCRF-CEM leukemia
# MOLT-4 leukemia = test system: MOLT-4 leukemia
# SR leukemia = test system: SR leukemia
# RPMI-8226 leukemia = test system: RPMI-8226 leukemia
# OVCAR-8 ovarian = test system: OVCAR-8 ovarian
# OVCAR-5 ovarian = test system: OVCAR-5 ovarian
# OVCAR-4 ovarian = test system: OVCAR-4 ovarian
# SK-OV-3 ovarian = test system: SK-OV-3 ovarian
# IGROV1 ovarian = test system: IGROV1 ovarian
# OVCAR-3 ovarian = test system: OVCAR-3 ovarian
# HS 578T breast = test system: HS 578T breast
# NCI/ADR-RES ovarian = test system: NCI/ADR-RES ovarian
Structure (SMILES),growth (SK-MEL-2 melanoma),growth (EKVX NSCLC) [%],growth (SN12C renal),growth (UO-31 renal),growth (TK-10 renal),growth (ACHN renal),growth (CAKI-1 renal),growth (A498 renal),growth (CCRF-CEM leukemia),growth (MOLT-4 leukemia),growth (SR leukemia),growth (RPMI-8226 leukemia),growth (OVCAR-8 ovarian),growth (OVCAR-5 ovarian),growth (OVCAR-4 ovarian),growth (SK-OV-3 ovarian),growth (IGROV1 ovarian),growth (OVCAR-3 ovarian),growth (HS 578T breast),growth (NCI/ADR-RES ovarian)
COc1ccc(OC)c(CCn2cncc2-c2c[nH]c3ccc(Cl)cc23)c1,19%,37.5,63.6%,46.6%,50.7%,60.5%,31.3%,44.8%,49.4%,25%,16.3%,33.9%,40.5%,83.9%,16.2%,43.1%,58.8%,40%,57.1%,29.8%
COc1ccc(C(=O)c2c(N)c(C#N)cn2-c2ccc(Cl)cc2Cl)cc1,97%,93.6,100%,84.5%,105%,98.1%,91.7%,109%,101%,90.7%,92.1%,101%,94.6%,93.9%,103%,117%,101%,106%,90.9%,86.7%
C[C@]12CC[C@H]3[C@@H](CC=C4C[C@@H](O)CC[C@@]43C)[C@@H]1CC[C@@H]2[C@](C)(O)CCc1cccnc1,79.8%,36.7,79.9%,63.8%,84.3%,60.7%,69.1%,72.8%,59.8%,48.9%,32.3%,33.1%,62%,113%,21.9%,82.8%,81.3%,65.7%,56%,65.9%
CCCNNC(=O)c1ccc(-c2ccc(NC(=O)CCCCCCC(=O)N[C@H](C(=O)N3C[C@H](O)C[C@H]3C(=O)N[C@@H](C)c3ccc(-c4scnc4C)cc3)C(C)(C)C)cc2)cc1,7.01% (active),79.4,47.8%,83.6%,2.19% (active),78.2%,61.8%,-14.4% (active),23.2%,21.1%,17.9%,2.23% (active),32.7%,27.3%,53.6%,18.5%,25.5%,30.2%,30.3%,96.7%
O=C(CCCCCCNC(=O)C(O)(O)C(F)(F)F)Nc1ncc(-c2ccccc2)s1,-23.3% (active),20.8,2.31% (active),-27.9% (active),-10.3% (active),-53.1% (active),-40.4% (active),-41.8% (active),22.5%,5.09% (active),10.9%,14.6%,-2.23% (active),-0.912% (active),18.9%,-23.8% (active),-23.5% (active),-43% (active),0.452% (active),2.08% (active)
Cc1ccc2c(n1)C(=O)C(Cl)=C(Nc1cccc(C(F)(F)F)c1)C2=O,99.7%,58.1,85.8%,-67.7% (active),127%,-96.2% (active),81.8%,86%,4.32% (active),6.52% (active),9.01% (active),-17.6% (active),76%,119%,-97.8% (active),89.8%,-57.4% (active),-86.3% (active),116%,93.3%
CC(=O)Nc1cc(N2CCOCC2)c2nc(NC(=O)c3[nH]c(C)c(Cl)c3Cl)sc2c1,83%,85.1,49.8%,57.9%,112%,49.3%,93.1%,95.6%,74.2%,65%,28.6%,55%,67.1%,94.7%,-10.8% (active),95.5%,82.5%,72.3%,31.3%,48.9%
C#C[C@]1(O)CC[C@H]2[C@@H]3CC=C4c5sc(Nc6cccc(F)c6)nc5CC[C@]4(C)[C@H]3CC[C@@]21C,27.8%,25,45.6%,17.1%,65.1%,35%,7.13% (active),31.7%,8.66% (active),5.5% (active),1.48% (active),-31.8% (active),43.8%,57.5%,44.5%,-10.6% (active),49.8%,27.4%,-7.5% (active),37.9%
